High-throughput results from PubChem.
The entries come from a sample that favours hits as a whole.
Dicer inh: blocks human Dicer maturation of pre-miR-21; cat-ELCCA pre-miR-21 Dicer processing, chemiluminescence; active compounds read high; z-score at 25 µM; hit rate 6% among 47,000; in the data active = z-score above about 3, passing the limit was not always enough;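 note: plate controls were vehicle for no effect and no enzyme for full effect; higher signal means more uncleaved substrate so more Dicer inhibition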
Target sequence (Q9UPY3 whole entry, looked up): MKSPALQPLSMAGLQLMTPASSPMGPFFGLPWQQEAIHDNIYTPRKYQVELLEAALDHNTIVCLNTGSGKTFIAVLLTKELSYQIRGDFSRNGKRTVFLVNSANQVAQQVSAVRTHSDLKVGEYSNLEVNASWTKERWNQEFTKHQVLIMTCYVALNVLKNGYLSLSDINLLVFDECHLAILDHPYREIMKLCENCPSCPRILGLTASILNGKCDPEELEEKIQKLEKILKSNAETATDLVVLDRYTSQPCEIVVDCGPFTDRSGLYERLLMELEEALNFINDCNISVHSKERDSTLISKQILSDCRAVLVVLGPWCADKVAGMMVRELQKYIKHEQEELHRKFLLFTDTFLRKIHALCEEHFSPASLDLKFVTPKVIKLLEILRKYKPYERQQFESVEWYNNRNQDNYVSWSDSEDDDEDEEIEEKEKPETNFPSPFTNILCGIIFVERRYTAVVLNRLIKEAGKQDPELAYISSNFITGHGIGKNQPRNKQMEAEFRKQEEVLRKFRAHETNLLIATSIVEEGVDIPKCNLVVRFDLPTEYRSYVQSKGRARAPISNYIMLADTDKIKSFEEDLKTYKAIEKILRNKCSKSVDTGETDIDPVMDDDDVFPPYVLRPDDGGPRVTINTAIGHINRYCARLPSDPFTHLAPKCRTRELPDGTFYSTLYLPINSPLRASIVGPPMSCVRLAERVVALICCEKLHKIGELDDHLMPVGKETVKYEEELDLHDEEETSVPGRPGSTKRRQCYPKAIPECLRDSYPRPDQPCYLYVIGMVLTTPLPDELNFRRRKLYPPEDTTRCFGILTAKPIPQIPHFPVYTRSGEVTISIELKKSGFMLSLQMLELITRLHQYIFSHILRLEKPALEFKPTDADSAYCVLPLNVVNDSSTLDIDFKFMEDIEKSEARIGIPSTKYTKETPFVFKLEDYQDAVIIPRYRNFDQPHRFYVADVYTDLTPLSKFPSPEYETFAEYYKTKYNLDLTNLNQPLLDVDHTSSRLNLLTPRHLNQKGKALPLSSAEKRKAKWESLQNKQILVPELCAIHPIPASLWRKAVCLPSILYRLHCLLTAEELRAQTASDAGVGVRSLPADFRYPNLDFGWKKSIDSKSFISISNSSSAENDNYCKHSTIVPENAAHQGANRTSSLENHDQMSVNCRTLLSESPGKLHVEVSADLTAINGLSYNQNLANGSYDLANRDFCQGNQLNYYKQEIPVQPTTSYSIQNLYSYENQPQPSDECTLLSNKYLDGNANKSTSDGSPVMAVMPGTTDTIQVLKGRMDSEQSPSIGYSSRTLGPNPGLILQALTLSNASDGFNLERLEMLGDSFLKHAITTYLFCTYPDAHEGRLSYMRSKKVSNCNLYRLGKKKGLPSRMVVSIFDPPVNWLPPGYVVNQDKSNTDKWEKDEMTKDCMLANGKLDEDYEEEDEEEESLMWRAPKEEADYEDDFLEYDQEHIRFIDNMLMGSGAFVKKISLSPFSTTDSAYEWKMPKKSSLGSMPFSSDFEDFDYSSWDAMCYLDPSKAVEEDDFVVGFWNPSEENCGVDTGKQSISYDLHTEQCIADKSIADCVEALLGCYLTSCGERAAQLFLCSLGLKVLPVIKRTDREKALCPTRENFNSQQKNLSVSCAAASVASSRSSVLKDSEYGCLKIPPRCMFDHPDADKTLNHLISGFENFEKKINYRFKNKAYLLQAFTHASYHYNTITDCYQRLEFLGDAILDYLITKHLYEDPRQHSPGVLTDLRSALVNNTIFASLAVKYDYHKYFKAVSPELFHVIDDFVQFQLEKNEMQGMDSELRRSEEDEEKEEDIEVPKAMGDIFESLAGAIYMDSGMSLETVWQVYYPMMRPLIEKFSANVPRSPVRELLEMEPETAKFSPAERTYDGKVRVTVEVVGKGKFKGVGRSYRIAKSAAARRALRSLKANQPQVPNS
* = called active by the depositor.

SMILES	Dicer inh
O=c1[nH]nc(SCc2ccccc2)n1-c1cccc(Cl)c1	5.8
CCOC(=O)NNC(=S)NC1CC2C=CC1C2 (configuration not stated)	-0.48
CCOC(=O)Nc1nc2ccccc2[nH]1	-1
COCCNc1cc(C)nc2ccccc12	5.5
CC1=C(C(=O)Nc2cccc(C)n2)C(c2cccc(Br)c2)C2=C(CC(C)(C)CC2=O)N1 (configuration not stated)	4.8*
CCOC(=O)CSc1nc(C)c2cc(C)c(C)cc2n1	2.4
COc1cc(SC)ccc1C(=O)Nc1nc2ccc(S(C)(=O)=O)cc2s1	1.6
CCOC(=O)c1c(C)c(=O)oc2c1c(=O)[nH]n2-c1ccccc1	-1.1
O=C(NC(=S)N1CCN(c2ncc(C(F)(F)F)cc2Cl)CC1)c1ccccc1	30*
CCC1(C)CC(=O)N(c2cc(Cl)cc(Cl)c2)C(=O)C1	1.9
FC(F)(F)c1cccc(NNC(=S)Nc2ccccc2)c1	-0.98
COc1ccc(Br)cc1C1Nc2ccc(C)cc2-c2cc(C)nn21 (configuration not stated)	3.5*
COc1ccc(C2C(C(=O)c3ccco3)=C(O)C(=O)N2Cc2cccnc2)cc1 (configuration not stated)	-5.8
O=C1c2oc3ccccc3c(=O)c2C(c2cccc(O)c2)N1Cc1ccc2c(c1)OCO2 (configuration not stated)	1
C=CCNc1nc(C2(C)CC3(CC(C)OC3=O)C(=O)O2)cs1 (configuration not stated)	3.5*
Sc1oc(-c2ccccc2)cc1C=Nc1ccccc1Cl	1.5
O=C1/C(=C/c2ccc(F)cc2)CN(Cc2ccccc2)C/C1=C\c1ccc(F)cc1	4.2*
CCOC(=O)C1=NNC2C(=O)N(c3ccc(OC)cc3)C(=O)C12 (configuration not stated)	0.69
COc1ccccc1N1CCN(Cc2ccc3ccccc3c2)CC1	1.9
CN(n1cnc2ccsc2c1=O)S(C)(=O)=O	-0.09
Cc1cc(S(=O)(=O)n2cccc2)c(C)cc1Cl	-0.38
CCCCOc1c(Nc2cccc(OC)c2)c(=O)c1=O	8.7
COc1ccc(C2Nc3ccccc3NC3=C2C(=O)CC(c2ccccc2)C3)cc1OC (configuration not stated)	0.83
O=C(Cn1cnc2sc3c(c2c1=O)CCCC3)Nc1ccc(F)c(Cl)c1	0.1
COc1cc(C2Oc3ccccc3C3CC(c4ccccc4)=NN32)ccc1OC(C)=O (configuration not stated)	4.5*
SMILES	Dicer inh
CC(C)c1ccc(NC(=S)NN)cc1	1
C=CCNc1nc(SCc2ccc(Cl)cc2)nc2sc3c(c12)CCCC3	-3.6
CC1=CC(C)(C)Nc2ccc(OC(=O)c3ccccc3Br)cc21	4*
CCOc1cc(-c2ccc(OC)cc2)cc(=O)c2c(C)oc(C)c12	-0.25
O=C(c1nnc(-c2ccccc2)o1)N1CCN(c2ccc(C(F)(F)F)cn2)CC1	1.4
N#Cc1cc2c(nc1SCC(=O)Nc1ccc(S(=O)(=O)Nc3nccs3)cc1)CCCC2	-1.9
COC(=O)c1sccc1NNC(=O)/C(C)=C/C(=O)O	-0.14
Cc1ccc(C(=O)CC2(O)C(=O)N(CCc3ccccc3)c3ccc(Br)cc32)o1 (configuration not stated)	2.5
COC(=O)C1=C(C)NC(=O)CC1c1ccc(F)cc1 (configuration not stated)	2.2
COc1cccc(C(O)c2nccn2C)c1OC (configuration not stated)	3.1
O=C(NCc1ccc(S(=O)(=O)NCCSCc2ccco2)s1)c1ccccc1	-1.2
COC(=O)c1sc(N2CCCC2)c(C#N)c1N	-0.04
CC(C)NC(=O)C(=O)NCC1CCCO1 (configuration not stated)	0.7
Cc1ccc(CNCCN2CCOCC2)s1	-1.3
CCN(CC)CCn1c2ccc(C)cc2c2nc3ccccc3nc21	0.68
CCn1cc(C(=O)NNC(=S)Nc2ccc(Cl)cc2)c(=O)c2cc(C(F)(F)F)ccc21	0.46
Cc1ccc(C(=O)Nc2ccc(Oc3ccc(NC(=O)c4ccc(C)cc4)cc3)cc2)cc1	-0.5
CSc1ccc(CN2CCN(S(C)(=O)=O)CC2)cc1	3.1*
Clc1ccc(C2C=C(c3ccccc3)Nc3nnnn32)cc1 (configuration not stated)	1.8
CC1(C)CC(=O)Nc2ccccc2S1	0.47
CC1CCN(C(=O)Cn2cc(C(=O)C3CC3)c3ccccc32)CC1	5.1*
Cc1ccc(C(=O)n2nc(C)c(Sc3ncccn3)c2C)cc1	-0.27
Cc1ccc(N2C(=O)SC(Nc3ccccc3C(=O)O)C2=O)cc1C (configuration not stated)	0.26
Cc1nnc(SCC2=NN(c3nc4ccccc4[nH]3)C(=O)C2)s1	3.2*
CCOc1ccc2c(c1)C(=O)C(c1cc(=O)c3ccccc3[nH]1)C2=O (configuration not stated)	6.1*
SMILES	Dicer inh
Cn1nc(NC(=O)Cn2ccc(C(F)(F)F)n2)c2ccccc21	0.32
CNC(=S)NNC(=O)c1ccc(C(F)(F)F)cn1	1.9
CCOCCOC(=O)C(C)Oc1ccc2c(=O)c(Oc3cc(C)cc(C)c3)coc2c1 (configuration not stated)	2.9
O=C(CSc1ncn[nH]1)Nc1ccc(F)cc1	-0.99
CCN(CC)CCSc1nc(O)c(C(C)C)c(=O)[nH]1	4.2*
O=C(O)CCCC(=O)Nc1nc2ccccc2s1	2.5
CSc1nc(N)nc2sc(C(=O)c3ccc(Cl)cc3)c(N)c12	0.5
CC1(C)CC(=O)C2=C(C1)N1C(=C(C#N)C2c2ccc3c(c2)OCO3)N=C(N)c2ccccc21 (configuration not stated)	0.12
Cc1ccc(C2N[C@@H](C(=O)O)C(C)(C)S2)cc1 (some centres not stated)	1.7
Cc1ccc(Nc2n[nH]c(=S)s2)cc1	2.9
CCOC(=O)Nc1nc2ccc(OC)cc2s1	5.7
O=C(O)CCc1c[nH]c2ccccc12	-2.2
Cc1ccc2[nH]c(=O)cc(C(=O)OCC(=O)c3ccc(Br)cc3)c2c1	-0.05
O=S(=O)(NCc1ccncc1)c1cccs1	-0.27
COc1ccc(COC(=O)C2=C(C)NC3=C(C(=O)CC(C)(C)C3)C2c2ccc(OC)cc2)cc1 (configuration not stated)	3.5*
O=C(Nc1cc(Cl)cc(Cl)c1)N1CCCc2ccccc21	-0.22
Cc1ccc(-c2cnc3c(-c4ccc(Cl)cc4)c(C)nn3c2N)cc1	-0.44
O=C(Nc1ccc(OC(F)(F)F)cc1)Nc1cncc(C(F)(F)F)c1	-0.05
O=C1CC(c2ccccc2Cl)Cc2nc(N3CCc4ccccc43)ncc21 (configuration not stated)	-0.28
COc1ccc(-c2oc3ccccc3c(=O)c2OS(=O)(=O)c2cc(Cl)ccc2Cl)cc1	-0.01
N#Cc1c(C(F)(F)F)cc(-c2cccs2)n(N)c1=O	0.4
Cn1c(=O)n(CC(=O)O)c(=O)c2c1nc1n2CCCN1c1ccc(Cl)cc1	3*
Cn1c(Cl)c[n+](C)c1C(O)c1ccccc1 (configuration not stated)	0.54
CCOC(=O)CSc1nc(O)cc(=O)[nH]1	-3.2
CCOC(=O)Oc1ccc2c(=O)c(Oc3ccccc3Br)coc2c1	0.73
SMILES	Dicer inh
C/C(=N\OC(=O)c1ccc(Cl)c(Cl)c1)c1ccc(F)c(F)c1	0.29
NC1=NC(c2ccccc2)n2c(nc3ccccc32)N1 (configuration not stated)	2.2
COc1ccc(CN2CCCN(Cc3ccc(OC)cc3)C2c2cccc3c2OCO3)cc1	-0.41
CC(=O)Nc1ccc(S(=O)(=O)N(c2ccccc2C(F)(F)F)S(=O)(=O)c2ccc(NC(C)=O)cc2)cc1	0.03
COc1ccc(/C(O)=C2\C(=O)C(=O)N(CCCn3ccnc3)C2c2ccc(Br)cc2)cc1 (configuration not stated)	-0.7
COC(=O)c1[nH]c2ccc([N+](=O)[O-])cc2c1-c1ccccc1	0.35
